# Sampled rows, rich in hits. Any-hit rate of the full collection: about 2.9%.
# EPAC2 ant val: validation of human EPAC2 antagonists; 1.7% of 16,000 active; EPAC2 Rap1B BODIPY-GDP exchange, fluorescence; Potency, µM (highest dose often 112 µM), for inactives: top-dose activity, negative = inhibition, hits mostly inhibitors;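 also: 100% = activation by cAMP agonist control; nearly all actives have a fitted effect of over 40% in size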
#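 Normalized against a 6.5 mM cAMP agonist control, compounds were tested on 100 nM EPAC2 exchanging Rap1B-bound BODIPY-GDP (250 nM) for 50 uM GDP. Fluorescence drop (ex 480, em 540 nm) was tracked at room temperature over 30 min at 5-min intervals.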
# EPAC1 ag val: human EPAC1 agonism, validation; 1% of 16,000 active; Potency, µM, without a hit: max response, positive = active, actives largely listed as activators; O95398; EPAC1 Rap1b BODIPY-GDP exchange, fluorescence; also: nearly all actives have a fitted effect of over 70% in size
# Target sequence (O95398 whole entry, looked up): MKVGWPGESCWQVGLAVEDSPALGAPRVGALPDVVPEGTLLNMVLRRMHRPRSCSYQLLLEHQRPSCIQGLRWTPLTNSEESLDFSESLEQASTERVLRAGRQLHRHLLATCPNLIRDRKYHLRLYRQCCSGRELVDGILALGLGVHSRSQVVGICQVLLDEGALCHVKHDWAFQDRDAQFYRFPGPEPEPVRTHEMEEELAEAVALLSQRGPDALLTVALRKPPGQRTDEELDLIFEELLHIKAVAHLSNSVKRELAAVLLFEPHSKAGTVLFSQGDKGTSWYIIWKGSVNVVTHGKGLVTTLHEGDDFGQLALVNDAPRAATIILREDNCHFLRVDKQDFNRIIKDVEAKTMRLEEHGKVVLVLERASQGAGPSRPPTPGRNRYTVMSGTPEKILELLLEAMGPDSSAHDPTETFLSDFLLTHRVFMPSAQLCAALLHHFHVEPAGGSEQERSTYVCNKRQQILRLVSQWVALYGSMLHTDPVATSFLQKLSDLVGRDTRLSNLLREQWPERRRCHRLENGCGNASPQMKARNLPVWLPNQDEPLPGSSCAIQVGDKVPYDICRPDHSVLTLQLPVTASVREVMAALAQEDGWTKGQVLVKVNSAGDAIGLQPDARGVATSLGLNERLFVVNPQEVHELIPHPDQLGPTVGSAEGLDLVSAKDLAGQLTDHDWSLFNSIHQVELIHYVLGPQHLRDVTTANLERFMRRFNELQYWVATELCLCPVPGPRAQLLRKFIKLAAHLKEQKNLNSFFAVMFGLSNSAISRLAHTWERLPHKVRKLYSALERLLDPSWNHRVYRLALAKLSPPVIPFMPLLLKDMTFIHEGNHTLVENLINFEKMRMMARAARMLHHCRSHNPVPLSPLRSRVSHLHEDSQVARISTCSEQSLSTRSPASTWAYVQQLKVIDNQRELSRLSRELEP
# * hit, by the source's call; ? = inconclusive; ! = not active in a repeat; [ ] = remark or other dose. Calls follow the shape of the dose curve; as a rule, active = well fitted curve in the direction sought with a large enough effect; inconclusive = small, poorly fitted or top-dose-only effect, or another doubt; inactive = no such curve, though single readings can be large; an effect the other way counts as inactive or inconclusive. Unless noted, % is scaled to controls: 0 for no effect and ±100 for the full control effect; potency is read from the fitted curve at half-maximal effect.
SMILES,EPAC2 ant val,EPAC1 ag val
[S]=[Sb](=[S])[S][Sb](=[S])=[S],23%,-4%
NC(Cc1cc(O)c(O)cc1O)C(=O)O (stereo not drawn),13µM*,18%
CC1(C)CC/C(=C/c2ccc(Cl)cc2)C1(O)Cn1cncn1 (stereo not drawn),?,14%
O=C(CN1CCCC2CCCCC21)c1ccc(I)cc1 (stereo not drawn),-10%,8%
O=C(Nc1ccccc1-c1ccc(Cl)cc1)c1cccnc1Cl,8.9µM*,25%
O=S(=O)(O)C(F)(F)C(F)(F)C(F)(F)C(F)(F)C(F)(F)C(F)(F)C(F)(F)C(F)(F)F,100µM*,-229%
CCCCc1ccc(C(=O)O)nc1,-6%,-1%
CCCCCCCCc1ccc(O)cc1,35µM*,-225%
CCCCCc1cc(O)c2c(c1)OC(C)(C)[C@@H]1CCC(C)=C[C@@H]21,?,-67%
COc1cc(C[C@@H](C)N)c(OC)cc1Br,6%[239 µM],-14%
C=C[C@H]1CN2CC[C@H]1C[C@H]2[C@H](OC(=O)OCC)c1ccnc2ccc(OC)cc12,-10%,-18%
CCCC[C@H]1C(=O)O[C@H](C)[C@H](NC(=O)c2cccc(NC=O)c2OC)C(=O)O[C@@H](C)[C@@H]1OC(=O)CC(C)C,?,-47%
C[C@]12CC[C@H]3[C@@H](CCC4=CC(=O)CC[C@@]43C)[C@@H]1CC[C@@H]2OC(=O)CCc1ccccc1,-10%[239 µM],21%
COP(=S)(OC)Oc1ccc(SC)c(C)c1,?,10%
CC(=O)O[C@H]1C[C@H](O[C@H]2[C@@H](O)C[C@H](O[C@H]3[C@@H](O)C[C@H](O[C@H]4CC[C@@]5(C)[C@H](CC[C@@H]6[C@@H]5C[C@@H](O)[C@]5(C)[C@@H](C7=CC(=O)OC7)CC[C@]65O)C4)O[C@@H]3C)O[C@@H]2C)O[C@H](C)[C@H]1O[C@@H]1O[C@H](CO)[C@@H](O)[C@H](O)[C@H]1O,14%,-35%
CCCCCC1C(=O)O[C@H](C)[C@@H](NC(=O)c2cccc(NC=O)c2O)C(=O)OC(C)C1OC(=O)CC(C)C (stereo partly drawn),56µM*,-195%
CCCCC/C=C\C/C=C\C/C=C\C/C=C\CCCC(=O)NCC(=O)O,40%,8%
Oc1cc(Cl)ccc1Oc1ccc(Cl)cc1Cl,11µM*!,?
CCOC(=O)/C=C(C)/C=C/C[C@@H](C)CCCC(C)C,-17%,-29%
COC(=O)[C@H]1[C@@H](OC(=O)c2ccccc2)C[C@@H]2CC[C@H]1N2C,-6%[239 µM],-13%
C[C@]12CC[C@H](O)C[C@H]1CC[C@@H]1[C@@H]2CC[C@]2(C)[C@@H](c3ccc(=O)oc3)C[C@H]3O[C@]132,-5%,-10%
CC[C@H](O)C(C[C@H](C)N(C)C)(c1ccccc1)c1ccccc1,28%[239 µM],-8%
Cl.Cl.Cl.Cl.Cl.Cl.N.N.N.N.NNNNN.NNNNN.O.O.[Ru].[Ru].[Ru],56µM*,-15%
NCC[C@H](O)C(=O)N[C@@H]1C[C@H](N)[C@@H](O[C@H]2O[C@H](CN)[C@@H](O)[C@H](O)[C@H]2N)[C@H](O[C@@H]2O[C@H](CO)[C@@H](O)[C@H]2O)[C@H]1O,7%[56.6 µM],-6%
O=C(O)COc1ccc(Cl)cc1Cl,-13%,29%
CO[C@H]1[C@@H](O)C[C@H](O[C@H]2[C@@H](O)C[C@H](O[C@H]3[C@@H](O)C[C@H](O[C@H]4CC[C@@]5(C)[C@H](CC[C@@H]6[C@@H]5C[C@@H](O)[C@]5(C)[C@@H](C7=CC(=O)OC7)CC[C@]65O)C4)O[C@@H]3C)O[C@@H]2C)O[C@@H]1C,-9%,-30%
O=c1[nH]cc(N(CCCl)CCCl)c(=O)[nH]1,71µM*,-6%
CN(C)CCCCCCN(C)C (tested in a mixture with another compound),3%,-10%
CCCn1c(C)c(C(=O)c2cccc3ccccc23)c2ccccc21,20µM*,2%
CCOP(=O)(NC(C)C)Oc1ccc(SC)c(C)c1 (stereo not drawn),50µM*,-45%
